Test results published in PubChem BioAssay AID2685 (National Center for Advancing Translational Sciences (NCATS), 2010).
In all, about 320,000 compounds went through this assay and about 2,100 (0.66%) were called active. About 53% were inconclusive and are not listed. Calls come from the whole dose curve; as a rule, active = well fitted inhibition curve with a large enough effect in the signal ratio, with a control signal flat (not every such curve was filed as active); inconclusive = small, poorly fitted or top-dose-only effect, or effect the other way, or a change in a side signal; inactive = flat fitted curve, though single readings scatter; the % refers to the signal ratio. The sample as a whole holds a higher share of actives than the screen did.

Experiment: qHTS Assay for Lipid Storage Modulators in Drosophila S3 Cells;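 for cell number change: cells counted by Cell Tracker Red CMTPX staining in the red channel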; for lipid storage change, negative = inhibition: % is set by controls: 0 for no effect and ±100 for the full control effect
Conditions: BODIPY lipid droplet fluorescence, 18-24 h, cells fed with added oleic acid; cell number change: measured here: cell count max response; series mostly up to 46.1 µM; lipid storage change, negative = inhibition: at the top concentration
In short: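 Drosophila S3 cells got compounds at several concentrations plus oleic acid (400 uM solution). Laser-scanning cytometry with 488 nm excitation read lipid droplets at 500-530 nm and cells at 575-640 nm. Percent activity was relative to 20 uM Triacsin C.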
Potency is the fitted concentration of half-maximal effect.

| SMILES | lipid storage change, negative = inhibition | cell number change [%] | Potency | outcome |
| --- | --- | --- | --- | --- |
| CN(c1ccccc1)S(=O)(=O)c1cccc(NC(=O)CSc2nnc(C3CC3)n2C)c1 |  | 4.1 | 23.1 µM (active) |  |
| O=C(Nc1nccs1)c1ccc(-c2ccc(F)cc2)o1 | 2.16% (inactive) | 0.674 |  |  |
| O=C(CSc1nc(O)cc(=O)n1-c1ccccc1)c1ccc(Br)cc1 | 26.5% [at 9.22 µM] (inactive) | -4.08 |  |  |
| CCS(=O)(=O)Nc1ccc(C2=NN(S(=O)(=O)c3ccc(F)cc3)C(c3ccco3)C2)cc1 (stereo unspecified) | -3.66% (inactive) | 4.44 |  |  |
| COC(=O)c1ccc(-n2c(C)nc(=O)c(-c3ccccc3)c2C)cc1 | 11.3% (inactive) | 0.97 |  |  |
| CC(=O)N(C(C)=O)c1nc(-c2ccccc2)cn1/N=C/c1ccccc1 |  | -51.6 | 1.64 µM (active) |  |
| COc1cccc(/C=C2\SC(=S)N(CCCC(=O)N3CCCC3)C2=O)c1 | -27.9% (inactive) | 19.2 |  |  |
| COc1ccc(NC(=O)c2cc3n(n2)C(C(F)(F)F)CC(c2ccc4c(c2)OCO4)N3)cc1OC (stereo unspecified) |  | -18.2 | 16.4 µM (active) |  |
| COc1cccc(CC(NC(C)=O)C(=O)NC2CCN(C(=O)Nc3ccc(C)cc3)CC2)c1 (stereo unspecified) | -17.2% (inactive) | -3.63 |  |  |
| O=C(O)c1ccccc1-n1cnnn1 | -27.2% (inactive) | -10.9 |  |  |
| O=C(CSc1nc2ccccc2o1)Nc1nncs1 |  | 24.7 | 16.4 µM (active) |  |
| CCOC(=O)C1=C(COC(=O)/C=C/c2cc(OC)c(OC)c(OC)c2)NC(=O)NC1C (stereo unspecified) |  | 4.86 | 18.4 µM (active) |  |
| CC(=O)Nc1ccc(S(=O)(=O)Nc2nnc(CC(C)(C)C)s2)cc1 |  | 0.722 |  | inactive |
| Cn1c2ccccc2c(=O)c2c(=O)n(-c3ccccc3)c(-c3ccc(C(C)(C)C)cc3)nc21 | -2.59% (inactive) | 8.74 |  |  |
| C=C(C)Cn1c(CN(C)Cc2ccccc2)nc2c1c(=O)n(C)c(=O)n2C |  | -21.1 | 0.92 µM (active) |  |
| COc1ccc2c(c1)C(=O)N(c1ccc(C)cc1)C(=O)C2 | -3.58% (inactive) | 11.1 |  |  |
| CN(C)C(=O)N1CCN(C(=O)N2CCOCC2)CC1 | 0.227% (inactive) | 3.54 |  |  |
| CCSCCc1nnc(NC(=O)Nc2cccc(C(F)(F)F)c2)s1 |  | -21.6 | 20.6 µM (active) |  |
| CC1CCCN(S(=O)(=O)c2ccc(NC(=O)CN3CCCCC3)cc2)C1 (stereo unspecified) |  | -3.44 |  | inactive |
| O=c1ccn(Cc2ccccc2)c2ccccc12 |  | -20.5 |  | inactive |
| COc1cc(/C=C/C(=O)OCC(=O)c2c[nH]c3ccccc23)ccc1OC(F)F | -0.565% (inactive) | -14.2 |  |  |

| SMILES | lipid storage change, negative = inhibition | cell number change [%] | Potency | outcome |
| --- | --- | --- | --- | --- |
| NC(=O)Nc1ccc(C(=O)OCC(=O)N2CCCC2=O)cc1 | 17.3% (inactive) | -27.9 |  |  |
| Cc1cc(NC(=O)c2ccc([N+](=O)[O-])cc2)no1 |  | -11.8 | 0.58 µM (active) |  |
| COc1ccc(C(=O)CSc2ccc3nnc(-c4cccnc4)n3n2)cc1 | -5.62% (inactive) | -3.07 |  |  |
| CN1/C(=C\C(=O)c2cccs2)Sc2ccccc21 | 24.2% (inactive) | 18.5 |  |  |
| C=CCn1c(SCC(=O)NCc2ccc3c(c2)OCO3)nnc1C1CCCCC1 | -2% (inactive) | -24 |  |  |
| Clc1cccc(NC2=NCCC2)c1 |  | -7.84 | 25.9 µM (active) |  |
| CCN1CCCC1CNS(=O)(=O)c1c(C)cc(C)cc1C (stereo unspecified) |  | -11.3 |  | inactive |
| CN(CC(=O)Nc1ccc(F)cc1)C(=O)c1ccncc1 |  |  | 1.64 µM (active) |  |
| COc1ccc(N2CCN(C(c3ccc4ncccc4c3)c3nnnn3C(C)C)CC2)cc1 (stereo unspecified) | -0.518% (inactive) | 3.49 |  |  |
| COC(=O)c1[nH]c2ccc(Cl)cc2c1NC(=O)C1CC1 | 8.69% (inactive) | 1.77 |  |  |
| COc1ccc(OC)c(NC(=O)CN(Cc2ccc(Cl)cc2)S(C)(=O)=O)c1 | -6.37% (inactive) | 1.52 |  |  |
| CC(C)Nc1ccc(C(CC(N)=O)NC(=O)Cc2cccc3ccccc23)cc1[N+](=O)[O-] (stereo unspecified) | -6.77% (inactive) | 1.26 |  |  |
| COCCn1c(SCC(=O)NC(C)c2ccc(F)cc2)nc2ccccc21 (stereo unspecified) |  | 25.2 |  | inactive |
| O=S(=O)(c1ccc(Br)cc1)c1nc(-c2ccccc2)oc1NCCN1CCOCC1 | 0.674% (inactive) | 2.89 |  |  |
| CCCC[C@@H]1CNC(=O)C(=O)N1CCc1cc(C(F)(F)F)cc(C(F)(F)F)c1 | 0.436% (inactive) | 3.93 |  |  |
| c1cncc(CNc2ncnc3sccc23)c1 | -0.833% (inactive) | -4.09 |  |  |
| CC(C)(C)C#CCn1c(/C=[N+](\[O-])C2CCCCC2)nc2ccccc21 | 24% (inactive) | -20.4 |  |  |
| C/C(=C/Cc1c(O)cc2oc(C)cc(=O)c2c1O)COC1OC(CO)C(O)C(O)C1O (stereo unspecified) | -5.08% (inactive) | 6.97 |  |  |
| COc1ccc(CNc2nc(S(=O)(=O)c3ccccc3)c(Cl)s2)cc1OC | -3.6% (inactive) | -10.4 |  |  |
| CCCCC1C2C(=O)N(c3ccc(C)cc3)C(=O)C2ON1c1ccccc1 (stereo unspecified) | 0.528% (inactive) | 7.09 |  |  |
| COc1ccc(S(=O)(=O)NNC(=O)C2COc3ccccc3O2)cc1[N+](=O)[O-] (stereo unspecified) |  | 4.36 |  | inactive |

| SMILES | lipid storage change, negative = inhibition | cell number change [%] | Potency | outcome |
| --- | --- | --- | --- | --- |
| CCCCCOCC(O)CCC(=O)NN (stereo unspecified) | -1.04% (inactive) | -19 |  |  |
| CC(=O)c1ccc(NC(=O)CSc2nnc(C3CC3)n2C)cc1 |  | 24.2 | 1.84 µM (active) |  |
| O=S(=O)(NC1CCN(Cc2ccccc2)CC1)c1ccc(Cl)cc1 |  | -5.28 |  | inactive |
| Cc1occc1C(=O)N/N=C/c1sc(N2CCOCC2)nc1-c1ccccc1 | -6.96% (inactive) | -21.3 |  |  |
| O=[N+]([O-])c1cc([N+](=O)[O-])c(Oc2c(F)ccc(F)c2F)cc1NN1CCCCC1 | 27.8% (inactive) | -0.599 |  |  |
| CCCCCN(C(=O)CN1CCC(Cc2ccccc2)CC1)c1c(N)n(CCCC)c(=O)[nH]c1=O | 11.8% (inactive) | 27.6 |  |  |
| CCOC(=O)N=S(N)(=O)c1ccccc1 (stereo unspecified) |  | -1.15 | 14.6 µM (active) |  |
| O=C(CSc1ccc(F)cc1)N1CCOCC1 | -1.33% (inactive) | 7.13 |  |  |
| COc1ccc(OC)c(CN2CCN(CCCc3ccccc3)C(CCO)C2)c1 (stereo unspecified) | 0.843% (inactive) | 25.4 |  |  |
| CCC(CC)NC(=O)Nc1ccc(C)cc1 | 5.28% (inactive) | -11.1 |  |  |
| COc1ccc(NS(=O)(=O)c2ccc3oc(=S)[nH]c3c2)cc1 | -21.1% (inactive) | 5.85 |  |  |
| O=C(CN1C(=O)c2ccccc2C1=O)Nc1ccccc1C(=O)NC1CCCCCC1 | 5.16% (inactive) | 2.31 |  |  |
| O=C(Cc1ccc(Br)cc1)Nc1cccc(S(=O)(=O)N2CCOCC2)c1 | 2.72% (inactive) | -12.5 |  |  |
| CSc1ccc(C2C(C(=O)c3ccco3)=C(O)C(=O)N2c2nnc(SC)s2)cc1 (stereo unspecified) |  | -24.7 | 7.31 µM (active) |  |
| COc1ccccc1Oc1nc([N+](=O)[O-])nn1CC(N)=O | 22.6% (inactive) | -6.43 |  |  |
| CC1=[N+](CC(=O)NC(C)(C)C)CCc2ccccc21 | -0.327% (inactive) | -0.377 |  |  |
| Cc1ccc(S(=O)(=O)N(C)c2ccc(C(=O)NCC(c3ccco3)N(C)C)cc2)cc1 (stereo unspecified) |  | -16.7 | 1.64 µM (active) |  |
| CC(C)N1C(=O)S/C(=C/c2cccnc2)C1=O | -20.1% (inactive) | 16.4 |  |  |
| Cc1ccc2cc(CN(Cc3ccco3)C(=S)NCC3CCCO3)c(=O)[nH]c2c1 (stereo unspecified) | 7.64% (inactive) | 3.25 |  |  |
